From PubChem
Hits are enriched below; roughly 2% of the tested compounds scored in any of these assays.
Hsp70 activator: switches on Hsp70 transcription; HeLa Hsp70 promoter luciferase reporter, luminescence; scaled: vehicle 0, proteasome-inhibitor control 100%; activation, % at 10 µM; actives 0.04% (n = 200,000); AID 1203;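 active means activation above the mean across all tested compounds plus 3 SD, cutoff set per campaign, cut at about 5.5% in these data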
Arbovirus inh: arbovirus infection inhibition. arbovirus infection cell-based antiviral screen. inhibition, % at 10 µM. actives 0.37% (n = 200,000); in the data active means inhibition above about 30%
Efa HMGR inh: blocks class II HMG-CoA reductase of Enterococcus faecalis; purified E. faecalis HMGR, NADPH absorbance 340 nm kinetic; inhibition, % at 10 µM; actives 0.41% (n = 190,000); AID 1066;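 active means inhibition above a set limit, the median over all tested compounds plus 3 SD, cut at about 9.5% in these data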;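 further: enzyme runs in reverse so mevalonate oxidation gives rising NADPH absorbance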
PKD1 inh: PKD1 (human) kinase inhibition; PKD1 kinase fluorescence polarization assay; inhibition, % (concentration not given with the values); Q15139; actives 0.056% (n = 200,000); in the data active means inhibition above about 50%
Wee1 degr inh: human Wee1 degradation inhibition, primary screen | P30291 | reporter increase, % at 5 µM | AID 1321 | HeLa Luc-Wee1K328M stability, luciferase luminescence; 100% = proteasome inhibitor MG132 effect | actives 1.2% (n = 220,000);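 active means activation above the mean of all tested compounds plus 3 SD, set per screening run, cut at about 8.8% in these data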;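 further: cells exposed to compound for 20 h before luminescence read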
Target sequence (P30291 whole entry K328M): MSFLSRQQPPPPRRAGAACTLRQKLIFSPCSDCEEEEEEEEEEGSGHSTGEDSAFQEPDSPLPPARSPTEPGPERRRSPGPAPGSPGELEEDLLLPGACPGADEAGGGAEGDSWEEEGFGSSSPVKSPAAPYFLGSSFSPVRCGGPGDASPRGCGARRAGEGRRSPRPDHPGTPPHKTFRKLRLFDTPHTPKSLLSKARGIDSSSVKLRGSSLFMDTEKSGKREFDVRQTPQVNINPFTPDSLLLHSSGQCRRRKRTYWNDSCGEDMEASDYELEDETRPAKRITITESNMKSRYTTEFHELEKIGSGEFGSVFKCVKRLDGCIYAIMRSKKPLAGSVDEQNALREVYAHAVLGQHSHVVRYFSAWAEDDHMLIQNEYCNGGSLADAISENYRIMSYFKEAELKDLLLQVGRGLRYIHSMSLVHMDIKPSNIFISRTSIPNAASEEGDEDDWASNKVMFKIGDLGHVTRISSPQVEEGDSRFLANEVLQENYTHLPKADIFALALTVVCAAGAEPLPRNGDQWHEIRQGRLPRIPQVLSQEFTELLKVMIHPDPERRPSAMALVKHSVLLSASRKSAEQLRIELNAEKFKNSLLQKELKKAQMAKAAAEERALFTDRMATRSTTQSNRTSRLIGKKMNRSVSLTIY
A number is an active result.

O=C(OCc1cncs1)c1cccs1 was read as Hsp70 activator inactive, Arbovirus inh inactive, Efa HMGR inh inactive, PKD1 inh inactive and Wee1 degr inh inactive.
CC(C)CN(C(=O)COC(=O)c1nc(Cl)ccc1Cl)C1CCS(=O)(=O)C1 (configuration not stated) was read as Hsp70 activator inactive, Arbovirus inh inactive, Efa HMGR inh inactive, PKD1 inh inactive and Wee1 degr inh inactive.
CCOC(=O)c1sc(NC(=S)NC(=O)c2cccc(Cl)c2)c(C(=O)OCC)c1C was read as Hsp70 activator inactive, Arbovirus inh 36.6, Efa HMGR inh inactive, PKD1 inh inactive and Wee1 degr inh inactive.
`COc1ccc2nc(/C=N/NC(=O)CCCCCNC(=O)OC(C)(C)C)ccc2c1` gave Wee1 degr inh inactive.
For COc1ccc(NC(=O)CN2C(=O)N(C)Cc3ccccc32)c(C)c1 the results were Hsp70 activator inactive, Arbovirus inh inactive, Efa HMGR inh inactive, PKD1 inh inactive and Wee1 degr inh inactive.
N=C1/C(=C/c2cccs2)C(=O)N=C2SN=C(SCc3ccccc3)N12 was read as Hsp70 activator inactive, Arbovirus inh 35, Efa HMGR inh inactive, PKD1 inh inactive and Wee1 degr inh inactive.
COC(=O)c1c(NS(=O)(=O)c2ccccc2)csc1C was read as Wee1 degr inh inactive.
Screening O=S(=O)(Nc1ccc(-c2nnc(SCc3ccc(Cl)cc3)o2)cc1)c1ccccc1 returned Hsp70 activator inactive, Arbovirus inh 31, Efa HMGR inh inactive, PKD1 inh inactive and Wee1 degr inh inactive.
`CCNC(=O)CN(c1ccc(CC)cc1)S(C)(=O)=O` gave Hsp70 activator inactive, Arbovirus inh 46.2, Efa HMGR inh inactive, PKD1 inh inactive and Wee1 degr inh inactive.
For CC(=O)OCC1=C(C(=O)O)N2C(=O)C(NC(=O)c3ccc(F)cc3)C2SC1 (configuration not stated) the results were Hsp70 activator inactive, Arbovirus inh inactive, Efa HMGR inh 11.3, PKD1 inh inactive and Wee1 degr inh inactive.
`COC(=O)c1ccc(NC(=O)CSCc2ccccc2)cc1` gave Hsp70 activator inactive, Arbovirus inh inactive, Efa HMGR inh inactive, PKD1 inh inactive and Wee1 degr inh inactive.
For O=C1OC(c2ccccc2)=C/C1=C\N1CCOCC1 the results were Hsp70 activator inactive, Arbovirus inh inactive, Efa HMGR inh inactive, PKD1 inh inactive and Wee1 degr inh 27.0.
COc1ccc([C@H]2C(C#N)=C([S-])N[C@](C)(O)[C@@H]2[n+]2ccccc2)cc1 was read as Wee1 degr inh inactive.
COc1ccc(CSC2=CS(=O)(=O)c3ccccc3N2)cc1 was read as Hsp70 activator inactive, Arbovirus inh inactive, Efa HMGR inh inactive, PKD1 inh inactive and Wee1 degr inh 9.7.
Screening O=C(NC1CCCC1)c1cc(Cl)ccc1[N+](=O)[O-] returned Hsp70 activator inactive, Arbovirus inh inactive, Efa HMGR inh inactive, PKD1 inh inactive and Wee1 degr inh inactive.
CC(=O)Nc1cccc(NC(=S)Nc2ccc(F)cc2F)c1 was read as Hsp70 activator inactive, Arbovirus inh inactive, Efa HMGR inh inactive, PKD1 inh inactive and Wee1 degr inh inactive.
CN(C)/C=C(/C(=O)c1ccc(Cl)cc1Cl)S(=O)(=O)c1ccc(Cl)cc1 was read as Hsp70 activator inactive, Arbovirus inh inactive, Efa HMGR inh inactive, PKD1 inh inactive and Wee1 degr inh inactive.
For COCCCNC(=O)CNC(=S)N(Cc1ccc(F)cc1)C1CCCCC1 the results were Hsp70 activator inactive, Arbovirus inh inactive, Efa HMGR inh inactive, PKD1 inh inactive and Wee1 degr inh 10.
`CC(C)NS(=O)(=O)c1ccc(CCC(=O)NCc2ccco2)cc1` gave Hsp70 activator inactive, Arbovirus inh inactive, Efa HMGR inh inactive, PKD1 inh inactive and Wee1 degr inh inactive.
For CN1CCC/C1=C1/C(=O)N(c2ccccc2)N=C1NC(=O)Nc1cccc(Cl)c1 the results were Hsp70 activator inactive, Arbovirus inh inactive, Efa HMGR inh inactive, PKD1 inh inactive and Wee1 degr inh inactive.
Screening C=CCc1ccc(O)c(-c2cc(CC=C)ccc2O)c1 returned Hsp70 activator inactive, Arbovirus inh inactive, Efa HMGR inh inactive, PKD1 inh inactive and Wee1 degr inh 10.
